Test results taken from PubChem BioAssay.
“And” between values parts separate entries of the source, which are not always exact repeats. Equal entries are not always repeated. The source made the active and inactive calls.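 Rule for the calls, unless noted: active = thallium flux through the channel raised or lowered by more than 3 SD from vehicle-only wells, actives on both sides; inactive = the rest.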

How the values were obtained:
[1] = P. berghei load reduction in hepatocytes – cell-based, HepG2, luciferase luminescence, HepG2 viability, primary screen (AID 624349; in the data active = parasite load remaining mostly below about 12%, no sharp cut-off; inactive = mostly above about 10%;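 note: 100% = mean of DMSO negative control wells on the same plate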); details: P. berghei liver stage in HepG2, luciferase luminescence, concentration not given here; parasite load remaining: stronger effect = lower value; viability: measured here: HepG2 viability without parasites
[2] = signal quenchers or enhancers, Cy5 substrate/SSB – biochemical, NIH Clinical Collection, E. coli SSB, artefact control for HCV NS3 helicase inhibitor project (AID 743268; call rule not given here); details: Cy5-oligo bound E. coli SSB, fluorescence interference
[3] = test system: Hepatitis C virus NS3 helicase; test: blockers of NS3h binding to DNA – biochemical, fluorescence polarization, NIH Clinical Collection, primary screen (AID 743270; call rule not given here); details: NS3 helicase binding to Cy5-dT15 DNA, stronger effect = higher value, concentration not given here
[4] = target: Single-stranded DNA-binding protein (Escherichia coli (strain K12)) (UniProt P0AGE0); test: SSB-ssDNA binding inhibitors – biochemical, fluorescence polarization, NIH Clinical Collection, counter-screen for HCV NS3 helicase inhibitor project (AID 743271; in the data active = inhibition above about 28%); details: E. coli SSB-DNA binding, stronger effect = higher value, concentration not given here
[5] = compounds distorting NS3 helicase fluorescence signal – biochemical, NIH Clinical Collection, artefact control for HCV NS3 helicase inhibitor project (AID 743272; call rule not given here;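 note: HCV NS3 helicase with a Cy5 labelled single stranded DNA probe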); details: fluorescence interference counterscreen, HCV NS3 helicase assay; stronger effect = lower value
[6] = modulation of C. elegans fzo-1 (AID 1259413; call rule not given here;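 note: fzo-1 mutant C. elegans worms in liquid wells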); details: C. elegans fzo-1 modulator screen, mean read-out; stronger effect = higher value
[7] = EMT-state selective cytotoxicity in co-culture – imaging, PC-3E GFP, TEM4-18 mCherry, primary screen (AID 1345086;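 active = compounds killing one labelled cell type while sparing the other, by normalised counts and ratio limits, not self-fluorescent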;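 for all read-outs here: cells exposed to compound for 72 h before imaging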;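 for red/green cell ratio (normalised): normalised mesenchymal count divided by normalised epithelial count so high means epithelial killing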); details: PC-3E GFP / TEM4-18 mCherry co-culture, imaging cell counts, at 1 µM; for red/green cell ratio (normalised): actives lie on both sides, counts scaled to control wells, 1 = unselective
[8] = viability loss with induced miR-34 in A549 – imaging, A549 dox-inducible miR-34, nuclei and caspase counts, primary screen (AID 1347080;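 active = compounds whose cell count with miR-34 switched on is under 0.7 times the count with it off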); details: A549 miR-34 inducible, Hoechst nuclei count, 48 h
F380Y = test: BK channel mutant inhibitors and activators – cell-based, U2OS BacMam, thallium flux, beta subunits, selectivity assay, profiling panel (AID 1259406); details: U2OS BacMam BK variants, at 30 µM;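 note: initial slope of Thallos dye fluorescence rise after thallium is added; log ratio against the mean of 0.3% DMSO vehicle wells on the same plate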
F380Y/beta1 = test: as above; details: U2OS BacMam BK variants, at 30 µM
F380Y/beta2Delta = test: as above; details: U2OS BacMam BK variants, at 30 µM
F380Y/beta4 = test: as above; details: U2OS BacMam BK variants, at 30 µM
[9] = target: Calcium-activated potassium channel subunit alpha-1 (Homo sapiens) + Leucine-rich repeat-containing protein 26 (Homo sapiens) (UniProt Q12791+Q2I0M4); test: as above; details: U2OS BacMam BK variants, F380Y/Slo1WT/gamma1, at 30 µM
Calcium-activated potassium channel subunit alpha-1 (Homo sapiens) + Leucine-rich repeat-containing protein 26 (Homo sapiens), sequence (Q2I0M4 whole entry, looked up, one chain of several): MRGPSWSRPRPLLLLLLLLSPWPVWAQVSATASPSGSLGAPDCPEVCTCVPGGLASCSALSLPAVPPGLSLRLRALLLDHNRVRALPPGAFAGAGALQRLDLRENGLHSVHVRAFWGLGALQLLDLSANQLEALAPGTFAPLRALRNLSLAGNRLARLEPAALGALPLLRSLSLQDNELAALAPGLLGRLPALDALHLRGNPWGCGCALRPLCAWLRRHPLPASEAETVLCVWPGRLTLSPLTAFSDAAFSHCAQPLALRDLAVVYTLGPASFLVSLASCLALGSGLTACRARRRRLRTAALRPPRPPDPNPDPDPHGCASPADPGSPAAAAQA

R275C = test: as above; details: U2OS BacMam BK variants, at 30 µM
R275C/beta1 = test: as above; details: U2OS BacMam BK variants, at 30 µM
R275C/beta2Delta = test: as above; details: U2OS BacMam BK variants, at 30 µM
R275C/beta4 = test: as above; details: U2OS BacMam BK variants, at 30 µM
R275C/Slo1WT/beta2 = test: as above; details: U2OS BacMam BK variants, at 30 µM
[10] = MELAS cybrid and Rieske KO viability enhancers – cell-based, MELAS cybrids, Rieske KO mouse fibroblasts, CellTiter-Glo, primary screen (AID 1508586;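 active = mean z-score across replicates of 1.96 or higher in either the MELAS or the Rieske mutant cell line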;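 note: z relative to plate mean and SD of compound and empty wells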); details: low glucose
[11] = measured here: epithelial PC-3E GFP cell survival
[12] = measured here: mesenchymal TEM4-18 mCherry cell survival
[13] = stronger effect = lower value, cell number ratio, induced over uninduced
[14] = measured here: relative caspase fold change +Dox/-Dox
[15] = measured here: total cells with miR-34 induction, stronger effect = lower value
[16] = measured here: total cells without miR-34 induction

CNCC[C@H](Oc1cccc2ccccc12)c1cccs1
1.07: normalised cell number [7, 11]
11200: cell count [8, 16]
4.69: fold change [8, 14]
active: log fold change Tl+ flux (R275C/beta1) 0.207 | log fold change Tl+ flux (R275C/beta4) 0.129
10400: cell count [8, 15]
1: normalised cell number [7, 12]
inactive: parasite load remaining [1] 36.5% and 51.1% and -0.135% | fluorescence ratio [2] 0.96 and 0.95 | inhibition [3] 1.19% and -5.46% | inhibition [4] 2.98% and -4.33% | fluorescence ratio [5] 0.93 and 0.89 | mean signal [6] 220 | red/green cell ratio (normalised) [7] 0.93 | fold change [8, 13] 0.93 | log fold change Tl+ flux (F380Y) -0.075 | log fold change Tl+ flux (F380Y/beta1) -0.085 | log fold change Tl+ flux (F380Y/beta2Delta) 0.0364 | log fold change Tl+ flux (F380Y/beta4) -0.0361 | log fold change Tl+ flux [9] 0.0212 | log fold change Tl+ flux (R275C) 0.0449 | log fold change Tl+ flux (R275C/beta2Delta) 0.066 | log fold change Tl+ flux (R275C/Slo1WT/beta2) 0.0145
101% and 64.7% and 0.245%: viability [1]

CCN(CC)CC#CCOC(=O)C(O)(c1ccccc1)C1CCCCC1 (stereo not given)
1.14: normalised cell number [7, 12]
1.13: normalised cell number [7, 11]
0.474 and 0.0643: z-score ([10]; Rieske KO mouse fibroblast survival, CellTiter-Glo 72 h)
inactive: fluorescence ratio [2] 1.01 | inhibition [3] -5.91% | inhibition [4] 1.05% | fluorescence ratio [5] 0.97 | mean signal [6] 265 | red/green cell ratio (normalised) [7] 1.02 | z-score ([10]; MELAS cybrid survival, CellTiter-Glo 48 h, stronger effect = higher value) -0.351 and 0.357 | log fold change Tl+ flux (F380Y) -0.0501 | log fold change Tl+ flux (F380Y/beta1) -0.0697 | log fold change Tl+ flux (F380Y/beta2Delta) -0.0326 | log fold change Tl+ flux (F380Y/beta4) 0.0257 | log fold change Tl+ flux [9] -0.0619 | log fold change Tl+ flux (R275C/beta1) -0.00047 | log fold change Tl+ flux (R275C/beta2Delta) -0.0198 | log fold change Tl+ flux (R275C/Slo1WT/beta2) -0.0121
active: log fold change Tl+ flux (R275C) -0.105 | log fold change Tl+ flux (R275C/beta4) 0.205

CCCCN1CCCC1CNC(=O)c1cc(C#N)c2ccccc2c1OC (stereo not given)
active: log fold change Tl+ flux (F380Y) -0.12 | log fold change Tl+ flux (F380Y/beta1) -0.109 | log fold change Tl+ flux (F380Y/beta2Delta) -0.243 | log fold change Tl+ flux (F380Y/beta4) -0.221
0.846 and 1.44: fold change [8, 14]
8480 and 8490: cell count [8, 15]
66.3%: viability [1]
10400 and 9080: cell count [8, 16]
inactive: parasite load remaining [1] 35.8% | fluorescence ratio [2] 0.93 | inhibition [3] -0.22% | inhibition [4] 2.76% | fluorescence ratio [5] 0.91 | mean signal [6] 308 | fold change [8, 13] 0.818 and 0.935 | log fold change Tl+ flux [9] -0.0355 | log fold change Tl+ flux (R275C) -0.0841 | log fold change Tl+ flux (R275C/beta1) -0.0222 | log fold change Tl+ flux (R275C/beta2Delta) -0.085 | log fold change Tl+ flux (R275C/beta4) -0.0283 | log fold change Tl+ flux (R275C/Slo1WT/beta2) -0.00509
